Data from PubChem BioAssay (NCI).
The panel holds about 83,000 compounds, 20% with a hit somewhere; the sample as a whole holds those more often.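 Compound tested at a single concentration for 48 hours in 96-well plates; a percent growth value below 10 was scored as active.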 Unmarked numbers belong to inactive results. Calls of active or inactive are those of the source.

What follows are compounds tested on HL-60(TB) leukemia (assay: NCI-60 one-dose screen, 48 h (100 = growth as untreated, 0 = no growth, -100 = all killed)). Details: 10 µM unless noted.

| Structure (SMILES) | growth |
| --- | --- |
| CN(C)c1ccc(/C=N/N=C(N)N)cc1 | 59.2% |
| O=C1CC(c2ccsc2)c2snc(-c3ccc(Cl)cc3)c2N1 (stereo not given) | 12.9% |
| CSc1nc(N)c(NS(=O)(=O)c2ccc(C(C)=O)cc2)c(=O)[nH]1 | 108% |
| Cn1cnc([N+](=O)[O-])c1S(=O)(=O)Oc1ccc(Cl)cc1 | -35.2% (active) |
| O=C1/C(=C/c2ccccc2)CN(C(=O)CCN2CCC(=NO)CC2)C/C1=C\c1ccccc1 | 5.03% (active) |
| CC(=O)C(C)Cc1cc2c(cc1C)C(C)(C)CCC2(C)C (stereo not given) | 101% |
| Nc1nccc2c1ccn2-c1ccc(NC(=O)c2ccc(N3CCOCC3)c(C(F)(F)F)c2)cc1 | -4.36% (active) |
| COc1cccc(-n2cc(-c3nc(Cl)c4ccccc4n3)nn2)c1 | 97.3% |
| COc1cc(/C=C/c2cc(O)c3cc(C(C)=O)c(=O)oc3c2)cc2c1O[C@]1(C)CC[C@@H](O)C(C)(C)[C@H]1C2 | 4.64% (active) |
| N#Cc1c(Nc2ccc(F)cc2)n[nH]c1-c1cccs1 | 95.3% |
| Clc1ccc2c(NCCCN3CCN(c4nc(-n5ccnc5)nc5ccccc45)CC3)ccnc2c1 | 52.7% |
| CCOC(=O)c1nc2c3ccccc3cnn2c1C(=O)c1ccc(OC)cc1 | 102% |
| O=S(=O)(Oc1ccc(-c2ccc3sccc3c2)cc1)c1ccccc1 | 99.6% |
| CCOC(=O)C/C(=N\Nc1cc(=O)[nH]c2ccc(OC)cc12)C(=O)OCC | 94% |
| O=c1oc2ccccc2cc1-c1csc(N=Nc2c(O)[nH]c3ccc(Cl)cc23)n1 | 105% |
| O=C(/C=C/c1ccco1)c1ccccc1O | 92.5% |
| COc1ccc(C=Nc2c(C(=O)Nc3cccc(Cl)c3C)sc3nc(C)c(C(=O)/C=C/c4ccc(OC)cc4)cc23)cc1 | 9.38% (active) |
| CCCCCCCc1n(Cc2ccc3ccccc3c2)c2ccccc2[n+]1Cc1ccc2ccccc2c1 | -63.7% (active) |
| CCN(CC)CCN1CNC(=S)NC1 | 78.8% |
| CN(C)C(=O)Oc1cccc([N+](C)(C)C)c1 | 91% |

| Structure (SMILES) | growth |
| --- | --- |
| O=C1/C(=C\c2ccc(F)cc2)CN(C(=O)c2ccccc2)C/C1=C\c1ccc(F)cc1 | 25.6% |
| COc1ccc(-c2cc(/C=C/C(=O)c3ccc(N)cc3)[nH]n2)cc1 | -23% (active) |
| O=C(c1ccc(Nc2nccc(NCCCNc3ccnc4cc(Cl)ccc34)n2)cc1)N1CCCCC1 | 22.4% |
| C=C(C)[C@@H]1CC[C@]2(C(=O)NC(C)=O)CC[C@]3(C)[C@H](CC[C@@H]4[C@@]5(C)CCCNC(C)(C)[C@@H]5CC[C@]43C)[C@@H]12 | -51.2% (active) |
| COc1ccc(-c2cncn2-c2ccc(-c3nc4cc(OC)c(OC)c(OC)c4s3)cc2)cc1N | 27.8% |
| CC(O)CCC(C)[N+](=O)[O-] (stereo not given) | 96.9% |
| COc1cc(C(=O)/C=C/c2cccnc2Nc2ccc(Cl)cc2)cc(OC)c1OC | -27.2% (active) |
| O/N=C/c1ccncc1 | 110% |
| COc1cc(Cl)cc(-c2nn(-c3cccc(NC(=O)Nc4cc(C(F)(F)F)cc(C(F)(F)F)c4)c3)cc2-c2ccncc2)c1 | -20.1% (active) |
| Cc1ccc(S(=O)(=O)NC(=O)n2cc(-c3ccncc3)c(-c3ccc(Cl)c(O)c3)n2)cc1 | 85.1% |
| COc1ccc(Nc2ncc(Br)c(NCCCNC(=O)C3CCCC3)n2)cc1 | 17% |
| COc1cccc(NC(=O)c2sc3nc4c(cc3c2N)CN(Cc2ccccc2)CC4)c1 | 50.1% |
| COc1cc(CCN=Cc2ccccc2O)c([N+](=O)[O-])cc1OC | 101% |
| C=C1c2nc3ccccc3n2C=C(c2ccc(Cl)cc2)N1Cc1ccccc1 | 60.1% |
| CCN(C(=O)Nc1ccccc1Cl)c1ccccc1 | 113% |
| O=C1c2ccc3c4c(ccc(c24)C(=O)N1CCCNCc1ccccc1)C(=O)N(CCCNCc1ccccc1)C3=O | -71.3% (active) |
| COc1ccc(SC2c3ccc(C)cc3Oc3nc(N)c(C#N)c(N)c32)cc1 (stereo not given) | -53.4% (active) |
| O=C(NCc1ccc2c(c1)OCO2)NCC1CCCC(CNC(=O)NCc2ccc3c(c2)OCO3)C1 (stereo not given) | 108% |
| Cn1ccnc1C(=O)/C=C/c1ccc(CC(=O)Nc2cc(C(F)(F)F)cc(C(F)(F)F)c2)cc1 | 16.1% |
| N=C(N)c1ccc(-c2ccc(-c3cccs3)s2)s1 | -62% (active) |
